Compounds without any hit were thinned out: in the full panel of roughly 83,000, 20% have a hit.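 Assay: single dose, 48 h. Readout: percent growth (0 = no net growth; negative = cell death). Active: <10.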 Unmarked numbers belong to inactive results. Active and inactive are the calls of the source.
Tests used:
Experiment in all cases: NCI-60 one-dose screen, 48 h (100 = growth as untreated, 0 = no growth, -100 = all killed)
HCT-15 colon = conditions: 10 µM unless noted
HT29 colon = conditions: 10 µM unless noted
SNB-75 CNS = conditions: 10 µM unless noted
SNB-19 CNS = conditions: 10 µM unless noted
U251 CNS = conditions: 10 µM unless noted
PC-3 prostate = conditions: 10 µM unless noted
SK-MEL-5 melanoma = conditions: 10 µM unless noted
UACC-62 melanoma = conditions: 10 µM unless noted
LOX IMVI melanoma = conditions: 10 µM unless noted
SK-MEL-28 melanoma = conditions: 10 µM unless noted
SK-MEL-2 melanoma = conditions: 10 µM unless noted
EKVX NSCLC = conditions: 10 µM unless noted
SN12C renal = conditions: 10 µM unless noted
UO-31 renal = conditions: 10 µM unless noted
ACHN renal = conditions: 10 µM unless noted
CAKI-1 renal = conditions: 10 µM
A498 renal = conditions: 10 µM unless noted
CCRF-CEM leukemia = conditions: 10 µM unless noted
MOLT-4 leukemia = conditions: 10 µM unless noted

SMILES	growth (HCT-15 colon)	growth (HT29 colon)	growth (SNB-75 CNS)	growth (SNB-19 CNS)	growth (U251 CNS)	growth (PC-3 prostate)	growth (SK-MEL-5 melanoma)	growth (UACC-62 melanoma)	growth (LOX IMVI melanoma)	growth (SK-MEL-28 melanoma)	growth (SK-MEL-2 melanoma)	growth (EKVX NSCLC)	growth (SN12C renal)	growth (UO-31 renal)	growth (ACHN renal)	growth (CAKI-1 renal)	growth (A498 renal)	growth (CCRF-CEM leukemia)	growth (MOLT-4 leukemia)
O=C1COc2ccccc2C(=O)N1CCCCNc1ccccc1	90.6%	81.8%	106%	94.1%	85.7%	47.2%	99.3%	95%	101%	103%	104%	106%	58.4%	12.2%	110%	107%	97.8%	1.06% (active)	34.1%
COC1=C(OC)C(=O)C=CC1=O	108%	95.4%	110%	108%	107%	92.7%	111%	94.1%	100%	120%	112%	121%	103%	89.1%	103%	115%	120%	46%	12.6%
O=C1C(Cl)=C(Nc2ccccc2)C(=O)C(Cl)=C1Nc1ccccc1	109%	112%	113%	129%	104%	109%	112%	111%	96.9%	119%	113%	114%	109%	94.2%	109%	106%	78.6%	103%	114%
O=C(Nc1ccc(-n2ccc3c(NC(=O)c4ccccc4)nccc32)cc1)c1ccc(Cl)c(C(F)(F)F)c1	-32.9% (active)	-3.9% (active)	60.3%	44.6%	-51.6% (active)	42%	27.1%	40.6%	-28.8% (active)	54.6%	53.4%	72.8%	47.9%	36.6%	37.1%	26.3%	63.6%	-9.57% (active)	8.54% (active)
O=C(Nc1cccc(-n2ccc3c(NC(=O)c4ccccc4)nccc32)c1)c1cccc(C(F)(F)F)c1	9.77% (active)	-13.2% (active)	44.6%	28.5%	7.1% (active)	33.2%	-45.4% (active)	29.6%	8.39% (active)	40.9%	18.8%	43.4%	25%	22.4%	24.7%	9.21% (active)	7.75% (active)	8.28% (active)	13.1%
O=C(O)c1cccc2oc(-c3ccccc3O)nc12	34.1%	36.1%	74.7%	67.8%	45.6%	47.8%	58.1%	65%	4.75% (active)	77.9%	71.2%	45%	57.5%	54.3%	57.9%	42.3%	47.8%	31.3%	66.4%
O=C(CSc1nnc(-c2cc3c([nH]c4ccccc43)c(-c3cccc(O)c3)n2)n1-c1ccccc1)c1ccccc1	46.3%	64.9%	45.8%	84.2%	32.9%	40.2%	33.2%	69.8%	11.2%	71.5%	65.7%	69.3%	67.7%	63.4%	40.3%	45.5%	67%	30.9%	41.7%
CCCCOc1nc2ccc(Cl)cc2cc1/C=C/C(=O)/C=C/c1ccc(Cl)cc1	81.9%	25.2%	86.4%	93.9%	35.3%	57.5%	49.4%	67.5%	24.1%	81.9%	101%	83.7%	92.1%	66.9%	81.5%	98.1%	92.4%	76.2%	71.5%
O=C(Nc1ccc(-n2ccc3c(NC(=O)c4ccccc4)ncnc32)cc1)Nc1ccc(Cl)c(C(F)(F)F)c1	-53.2% (active)	-85.8% (active)	53.5%	9.33% (active)	-79.6% (active)	-38.8% (active)	8.12% (active)	29.7%	2.99% (active)	34.6%	-22.3% (active)	8.35% (active)	16.4%	23.5%	4.23% (active)	-36.8% (active)	18.3%	-14.5% (active)	1.2% (active)
O=C(Nc1ccc(-n2cc(-c3ccncc3)c(-c3ccc(O)c(Cl)c3)n2)cc1)Nc1cccc(Cl)c1Cl	43.1%	1.45% (active)	72.5%	71.9%	39.7%	29%	31.2%	89.5%	52.8%	60.3%	66.8%	44.9%	83.1%	57.2%	47.8%	67.3%	68.7%	38.2%	39.1%
O=C(Nc1cccc(-n2ccc3c(NC(=O)c4ccccc4)ncnc32)c1)Nc1ccc(Cl)c(C(F)(F)F)c1	34.1%	26.6%	44.4%	46.5%	31.7%	22.7%	19%	39.5%	24.7%	49.4%	-8.08% (active)	32.1%	40.9%	43.5%	25.5%	18.1%	42.9%	16.4%	15.8%
COCCNC(C(=O)c1ccccc1)c1ccccc1 (centres undefined)	99.6%	107%	88.2%	97%	95.1%	92.7%	96.6%	97.9%	103%	105%	107%	99.2%	100%	97.7%	106%	102%	88.4%	101%	98.6%
O=C(Nc1ccc(-n2cc(-c3ccncc3)c(-c3ccc(O)c(Cl)c3)n2)cc1)c1ccc(Cl)c(Cl)c1	18.2%	-10.4% (active)	70%	59.6%	26.8%	20.2%	-20.3% (active)	59.1%	-29.1% (active)	59.7%	20.2%	47.7%	58.3%	23%	20.6%	18.6%	79.6%	16.5%	32.3%
O=S1(=O)N(CCNc2nccc(-c3c(-c4cccc(O)c4)nc4sccn34)n2)CCN1Cc1ccccc1	55.7%	37%	70.4%	113%	69%	63%	30.6%	20.7%	28.6%	60.2%	19.2%	90.9%	64.1%	43.8%	41.1%	39.4%	-20.9% (active)	31.9%	63.1%
O=S(=O)(CCN1CCOCC1)Nc1cncc(-c2ccc3ncnc(Nc4ccc(F)c(Cl)c4)c3c2)c1	84.6%	73.6%	56.3%	61%	68.9%	53.2%	95.4%	77.5%	56.6%	81.7%	81.5%	44.7%	66.7%	51.9%	45.2%	72.3%	73.1%	57.1%	71.7%
O=C1c2ccccc2OC=C(c2ccccc2)N1CCCCNc1ccc(F)cc1	90.3%	76.9%	90.7%	87.3%	81.8%	47.2%	94.3%	76.3%	86.1%	104%	89.2%	96.8%	77.4%	53.5%	97.5%	85.8%	98.3%	63.7%	48.4%

Source: PubChem BioAssay (NCI)
